Screens (PubChem)
Hits are enriched below; roughly 8% of the tested compounds scored in any of these assays.
SW480 rereplic – induces DNA re-replication in SW480 colon adenocarcinoma cells. SW480 DNA re-replication, Hoechst DNA content imaging, 48 h. Potency, µM (series often up to 46.1 µM), for inactives: at the highest dose re-replication activation, most hits filed as activators. hit rate 1.8% among 340,000. AID 624297; note: % of control where 0% means no effect; nearly all actives have a fitted effect of over 55% in size
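Treated cells incubate 48 hr (37 C, 5% CO2), are stained 40 min with Hoechst, and nuclear fluorescence is enumerated; a rise in nuclei with high DNA signal marks re-replication.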
HT1080-NT tox – kills 2HG-producing HT-1080-NT fibrosarcoma cells; HT-1080-NT fibrosarcoma viability, CellTiter-Glo ATP luminescence, 48 h; Potency, µM (titrated, usually from 46.1 µM), without a hit: at the highest dose activity, negative = less viability, usual class: cytotoxic; hit rate 1.6% among 360,000; AID 686970;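 note: NT is the 2HG producing partner of a matched IDH1 knockdown line; 0% = DMSO-treated cells and -100% = media-only wells without cells; nearly all actives have a fitted effect of over 55% in size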
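Fibrosarcoma NT cells, 750 per well in 5% FBS RPMI, were exposed to compound for 48 hours. Viability: CellTiter-Glo luminescence.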
KB-3-1 tox – kills parental KB-3-1 adenocarcinoma cells; KB-3-1 viability, CellTiter-Glo ATP luminescence, 72 h; Potency, µM (titrated, usually from 46.1 µM), most hits filed as cytotoxic; hit rate 1.4% among 400,000; AID 1347075; note: % is set by controls: 0 for no effect and ±100 for the full control effect; nearly all actives have a fitted effect of over 60% in size
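KB-3-1 cells, DMEM (no phenol red) + 10% FBS; compound by pin transfer, 72 h, 37 °C. Readout: CellTiter-Glo luminescence after 10 min. Data normalized, curve-fitted.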
MCF10A rerep – inducers of DNA re-replication in MCF 10A breast cells; MCF 10A DNA re-replication, Hoechst nuclear intensity, 48 h; Potency, µM (top dose mostly 46.1 µM), for the others: top-dose activity, positive = re-replication, hits mostly activators; hit rate 2.9% among 350,000; note: % of control where 0% means no effect; nearly all actives have a fitted effect of over 50% in size
HT1080 IDH1KD tx – HT-1080 IDH1 knockdown cell toxicity (counter line); HT-1080 IDH1 knockdown viability, ATP luminescence, 48 h; Potency, µM (titrated, usually from 46.1 µM), for the others: at the highest dose activity, negative = toxicity, usual class: cytotoxic; hit rate 2% among 360,000; AID 686971;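 note: 0% = DMSO wells and -100% = cell-free medium wells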
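Knockdown cells (IDH1KD HT-1080) received compounds 2 h after plating at 750 cells/well and were kept 48 h at 37 °C in 5% FBS RPMI. A CellTiter-Glo luminescence read gave % activity for curve fitting.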
KB-V1 cytotox – kills drug-selected multidrug resistant KB-V1 cells | KB-V1 MDR cells viability, CellTiter-Glo, 72 h | hit rate 3.4% among 400,000 | Potency, µM (series often up to 46.1 µM), usual class: cytotoxic | AID 1347076; note: % is set by controls: 0 for no effect and ±100 for the full control effect; nearly all actives have a fitted effect of over 60% in size
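Cytotoxicity via CellTiter-Glo luminescence after 72 h compound exposure at 37 degrees C. Cells: drug-selected KB-V1 line, DMEM phenol-red free plus 10% FBS. Compounds tested at multiple concentrations; normalized data fitted to concentration-effect curves.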
Active calls of the source: *; i = inactive; ? = inconclusive; . = not tested or not shown; [ ] = dose if it differs, or a comment. Calls come from the whole dose curve; as a rule, active = well fitted curve in the direction sought with a large enough effect; inconclusive = small, poorly fitted or top-dose-only effect, or another doubt; inactive = no such curve, though single readings can be large; an effect the other way counts as inactive or inconclusive. Potency is the fitted concentration of half-maximal effect.

SMILES | SW480 rereplic | HT1080-NT tox | KB-3-1 tox | MCF10A rerep | HT1080 IDH1KD tx | KB-V1 cytotox
COc1cc(CNC2CCCC2)cc(Cl)c1OCc1ccccc1Cl | ? | ? | ? | 16µM* | ? | 21µM*
CCOc1ccc(CSC(=N)N)cc1Cl | ? | -6% | i | 18µM* | -11% | i
COc1ccccc1CNC(=O)c1ccccc1C(=O)NC(C)(C)C(=O)NCc1ccccc1OC | -15% | -2% | i | 2% | -6% | i
COc1ccc(-c2csc(N(CCCN(C)C)C(=O)c3ccc(F)cc3)n2)cc1 | 1% | -21% | i | 0% | ? | ?
CCOCCCNC(=O)/C(C#N)=C/c1ccc([N+](=O)[O-])o1 | ? | ? | i | 5.2µM* | 7.3µM* | i
COc1ccc(CNC(=O)c2cccc3c(-c4cnn(C)c4)coc23)cc1OC | . | 23µM* | i | . | ? | i
CCc1cccc(NC(=O)CCc2c(C)nc3c(-c4ccccc4)c(C)nn3c2C)c1 | . | . | i | . | . | i
O=C(Cn1c(=O)n(Cc2ccco2)c(=O)c2oc3ccccc3c21)Nc1ccc(F)cc1F | . | . | i | . | . | i
CCn1nc(NC(=O)c2cccs2)c2cc3ccccc3nc21 | 15µM* | -1% | ? | 18µM* | 5% | i
Cc1cccc(C2=NN(c3ccccc3)[C@@H](C(=O)N3CCOC3=O)[C@@H]2C)c1 | -25% | -5% | i | 16% | -14% | i
Cc1nn(CC(=O)NCc2ccccc2Cl)c(=O)c2cccn12 | . | . | i | . | . | i
COc1ccccc1-c1cc(C(=O)N/N=C\c2cnn(C)c2C)c2ccccc2n1 | 1% | -7% | i | ? | -5% | ?
CCc1sc(-c2cc3ccc(O)cc3oc2=O)nc1-c1ccc(C)cc1 | . | . | i | . | . | ?
COc1ccc2nc(C)cc(SCC(=O)N/N=C/c3ccc(O)cc3O)c2c1 | ? | ? | i | 6.5µM* | ? | i
Cc1cccc(NC(=S)N(CCN(C)C)Cc2cc3cc(C)cc(C)c3[nH]c2=O)c1 | 4% | -8% | i | 17% | -6% | i
CC(NC(=O)CSc1n[nH]c(N)n1)c1ccccc1 (stereo not drawn) | -10% | 3% | i | -4% | 3% | ?
COc1ccc(CCNc2ncnc3onc(C)c23)c(OC)c1 | . | . | ? | . | . | i
C[C@@H](NCCc1ccc(O)cc1)[C@@H](O)c1ccc(O)cc1 | -32% | 16% | ? | ? | 5% | i
CNc1c(Br)cc(/C=C2\C=C(C(O)c3cc(Br)c(NC)c(Br)c3)c3ccccc32)cc1Br (stereo not drawn) | . | . | i | . | . | i
Cc1ccc2nc(SCc3ccc([N+](=O)[O-])cc3)[nH]c2c1 | 0% | ? | ? | 27% | ? | 16µM*
CCCOc1ccc(C(=O)NNC(=S)NC(=O)c2ccccc2)cc1 | ? | ? | i | 6% | ? | i
COCCn1c(=N)c(C(=O)NCc2ccco2)cc2c(=O)n3ccccc3nc21 | ? | -10% | i | 10µM* | ? | i
CCOC(=O)c1cn(-c2ccccc2)nc1-c1ccncc1 | -2% | 0% | ? | 3% | 0% | 18µM*
CC(=O)OCC(=O)Nc1cc(S(=O)(=O)N2CCCCCC2)ccc1Cl | 13% | 8% | i | -5% | 3% | i
COc1ccc(-c2cc3nc(C)cc(-c4ccc(OC)cc4)n3n2)cc1 | ? | 0% | i | 12µM* | -16% | i
